# Measurements as given in PubChem BioAssay.
# This is one part of the list. Activity calls are given as the source filed them. Unless noted, the rule behind the calls is not given here.
# What was measured:
# [1] = Brca1-Bard1 BiLC signal decrease – luminescence, single concentration, counter-screen for Mdm2/MdmX interaction inhibitor project, confirmation (AID 504668); details: Brca1/Bard1 bimolecular luciferase complementation counterscreen, at 8 µM, stronger effect = higher value
# [2] = inhibition of PEG-3 promoter luciferase signal – cell-based, HeLa, luciferase reporter, single concentration, confirmation (AID 602417;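 active = at 20 µM dose, 40% or more inhibition averaged across four replicates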); details: HeLa PEG-Prom luciferase reporter, luminescence, overnight; at 20 µM; stronger effect = higher value
# [3] = NFkB reporter suppression in cystic fibrosis bronchial cells – cell-based, uHTS hits, panel, cytotoxicity readout, dose response (AID 624344); details: CF bronchial epithelial cells, PAF-induced NFkB reporter inhibition, with PAF, run 1; at 79 µM (top of the series) unless noted
# [4] = as above; details: CF bronchial epithelial cells, PAF-induced NFkB reporter inhibition, with PAF, run 2; at 79 µM (top of the series) unless noted
# PEG-3 [5] = target: PEG-3 (UniProt Q6IN02); experiment: inhibition of PEG-3 promoter-driven reporter – cell-based, HeLa, luciferase, CREF/GAPDH counter-screen panel, dose response (AID 624167); details: CREF/GAPDH counter-screens; HeLa PEG-Prom luciferase reporter, overnight, run 1, dose range 1, at 100 µM (top of the series) unless noted
# PEG-3 [6] = target: PEG-3 (UniProt Q6IN02); experiment: as above; details: CREF/GAPDH counter-screens; HeLa PEG-Prom luciferase reporter, overnight, run 2, dose range 1, at 100 µM (top of the series) unless noted
# Rat fibroblasts (CREF) [7] = experiment: as above; details: CREF/GAPDH counter-screens; run 1, dose range 1, at 100 µM (top of the series)
# Rat fibroblasts (CREF) [8] = experiment: as above; details: CREF/GAPDH counter-screens; run 2, dose range 1, at 100 µM (top of the series)
# Chain of PEG-3 (Q6IN02 whole entry, looked up): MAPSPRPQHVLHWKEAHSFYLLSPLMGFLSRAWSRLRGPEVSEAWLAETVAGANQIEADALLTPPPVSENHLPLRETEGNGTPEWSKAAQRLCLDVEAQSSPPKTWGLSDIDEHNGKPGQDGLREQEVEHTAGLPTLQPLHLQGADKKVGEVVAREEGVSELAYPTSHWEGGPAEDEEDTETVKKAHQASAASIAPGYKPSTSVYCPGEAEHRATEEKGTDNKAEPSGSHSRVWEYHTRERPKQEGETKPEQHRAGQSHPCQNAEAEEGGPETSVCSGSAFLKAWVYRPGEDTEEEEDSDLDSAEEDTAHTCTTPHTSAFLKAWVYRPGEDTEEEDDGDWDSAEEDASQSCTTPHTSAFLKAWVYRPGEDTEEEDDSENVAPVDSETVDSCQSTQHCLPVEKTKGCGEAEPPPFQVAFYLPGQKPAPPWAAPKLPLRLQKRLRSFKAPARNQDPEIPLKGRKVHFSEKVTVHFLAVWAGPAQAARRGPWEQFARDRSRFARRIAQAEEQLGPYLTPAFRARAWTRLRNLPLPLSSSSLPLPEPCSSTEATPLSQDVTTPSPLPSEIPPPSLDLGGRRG
smiles,measurement,setting,value
COC(=O)[C@@H]1[C@@H](C#N)C2(c3ccccc3-c3ccccc32)N(c2ccc(Cl)cc2)N1C#N,inhibition,[1],32.8% (active)
Nc1ccc(C(=O)OCc2nc3cc4ccccc4cc3[nH]2)cc1,inhibition,[1],34.5% (active)
Cc1sc2ncn(CC(=O)NCCCC(=O)Nc3ccc(C(C)C)cc3)c(=O)c2c1C,inhibition,[1],29.2% (active)
CN(CC1CCCO1)S(=O)(=O)c1ccc(C(=O)Nc2nc(-c3ccccn3)cs2)cc1 (configuration not stated),inhibition,[1],27.4% (active)
O=C(N/N=C/c1cc(Br)cc(Br)c1O)c1cccc(N2CCCC2=O)c1,inhibition,[1],26.3% (active)
COC(=O)c1cccc(C23CC4(C2)[C@H](CN(Cc2ccc(C(F)(F)F)cc2)[C@@H]4c2ccccc2)C3c2ccc(C(F)(F)F)cc2)c1 (some centres not stated),inhibition,[1],23.6% (active)
CCCNC(=O)c1ccc2c(=O)c(O)c(-c3cccc(Br)c3)[nH]c2c1,inhibition,[1],31.4% (active)
O=C(NCc1cccnc1)c1c(O)c2cccc3c2n(c1=O)CCC3,inhibition,[1],31.4% (active)
CCOc1cc(/C=N/N=C(\N)c2nonc2N)cc(Br)c1OCc1cccc2ccccc12,inhibition,[1],33.4% (active)
O=C1/C(=C/c2ccc(F)cc2)SC(=S)N1CCCC(=O)N1CCCCC1CCO (configuration not stated),inhibition,[1],23.7% (active)
O=[N+]([O-])c1ccc2ncnc(Nc3ccc4c(c3)OCCO4)c2c1,inhibition,[1],29.6% (active)
CCN1/C(=C/c2ccc3cccc(C)c3[n+]2CC)Sc2ccccc21,inhibition,[1],26.4% (active)
O=C(c1ccc(S(=O)(=O)c2ccc(F)cc2)c([N+](=O)[O-])c1)N1CCCCCC1,inhibition,[1],30.1% (active)
CC(=O)NC(c1ccco1)c1ccc2cccnc2c1O (configuration not stated),inhibition,[1],27.7% (active)
CCCCCCCCCn1ccc(=N)cc1,inhibition,[1],23.6% (active)
CC(C)(C)C(=O)N1CCN(c2ccc(NC(=O)c3ccc([N+](=O)[O-])o3)cc2)CC1,inhibition,[1],30.5% (active)
O=C(CCl)Nc1cn(-c2ccccc2)nc1-c1ccc(F)cc1,inhibition,[1],32.9% (active)
COc1ccc(C2=Nn3c(nnc3-c3ccccc3F)SC2)cc1OC1CCCC1,inhibition,[1],28.6% (active)
O=C1[C@H]2[C@@H](c3ccc(F)cc3)N3C(=O)N(c4ccc(Br)cc4)C(=O)[C@@]3(Cc3ccc(Cl)cc3)[C@H]2C(=O)N1C1CCCCC1,inhibition,[1],27.8% (active)
Cc1ccc(NC(=O)Cn2nnc(C(=O)NCCc3ccccc3)c2N)cc1Cl,inhibition,[1],29.3% (active)
N#Cc1c(-c2ccccc2)c(-c2ccccc2)nn(CC(=O)NNC(=O)Nc2ccc(Cl)c(Cl)c2)c1=O,inhibition,[1],35.9% (active)
O=C(Nc1cccc(Cl)c1)Nc1nnc(CSCCOc2ccc(Cl)cc2)s1,inhibition,[1],23% (active)
COc1ccc(/C=C2/SC(=S)N(CCCC(=O)Nc3ccc(O)cc3)C2=O)cc1OC,inhibition,[1],29.9% (active)
CN(Cc1cnc2nc(N)nc(N)c2n1)c1ccc(C(=O)N[C@@H](CCC(=O)O)C(=O)O)cc1,inhibition,[1],29.8% (active)
CCn1c(C)cc(C(=O)CN2C(=O)c3ccccc3S2(=O)=O)c1C,inhibition,[1],23.2% (active)
C=CCc1cccc(/C=N/NC(=O)CNc2ccccc2OC)c1O,inhibition,[1],28.3% (active)
Cc1ccc(OC(F)F)c(NC(=O)Nc2cccc(C(F)(F)F)c2)c1,inhibition,[1],23.7% (active)
Cc1ccc(CSC(Nc2ccc(F)cc2)=C(C#N)C#N)cc1,inhibition,[1],24.3% (active)
CC(C)C(=O)NC(c1ccco1)c1ccc2cccnc2c1O (configuration not stated),inhibition,[1],24% (active)
CCCCN1/C(=C/c2ccc3ccccc3[n+]2CC)Sc2ccccc21,inhibition,[1],32.5% (active)
O=C(CCc1ccccc1)N/N=C/c1cc(Br)ccc1O,inhibition,[1],26.9% (active)
CCC(=O)NC(c1ccc(OC)cc1)c1cc(Cl)c2cccnc2c1O (configuration not stated),inhibition,[1],25.5% (active)
O=C(Nc1ccc(-c2nc3ccc(NC(=O)c4cccs4)cc3[nH]2)cc1)c1cccs1,inhibition,[1],33.7% (active)
CCOC(=O)/C(=C\c1cccc(O)c1)c1nc2sc(C)c(C)c2c(=O)[nH]1,inhibition,[1],27% (active)
CC(NC(=O)/C(C#N)=C/c1ccc(Cl)c([N+](=O)[O-])c1)c1ccccc1 (configuration not stated),inhibition,[1],29% (active)
CCC(C)Nc1nc(-c2ccccn2)nc2ccccc12 (configuration not stated),inhibition,[1],29.2% (active)
O=C(NNc1c2ccccc2nc2ccccc12)C(O)c1ccccc1 (configuration not stated),inhibition,[1],34.4% (active)
COc1ccc([C@@H]2[C@@H]3C(=O)N(C(C)(C)C)C(=O)[C@@H]3[C@]3(CC(C)C)C(=O)N(c4ccc(C(F)(F)F)cc4)C(=O)N23)cc1,inhibition,[1],35% (active)
COC(=O)C1=C(C)NC(C)=C(C(=O)OC)C1c1ccccc1[N+](=O)[O-],inhibition,[1],28% (active)
CCOc1ccc(OCc2ccc(C(=O)NN=Cc3ccc[nH]3)cc2)cc1,inhibition,[1],28% (active)
CC(=O)O[C@@H]1C[C@H]2C(C)(C)C(=O)C=C[C@]2(C)[C@H]2CC[C@@]3(C)[C@H](c4ccoc4)OC(=O)[C@H]4O[C@]43[C@@]21C,inhibition,[1],33.8% (active)
CCN1/C(=C/C=C/c2oc3ccc4ccccc4c3[n+]2CC)Oc2ccc3ccccc3c21,inhibition,[1],28.6% (active)
O=C(/C=C/c1ccccc1)NC(NC(=S)Nc1cc(Cl)ccc1Cl)C(Cl)(Cl)Cl (configuration not stated),inhibition,[1],31.2% (active)
COC(=O)[C@@]1(Cc2ccccc2)[C@H]2C(=O)N(Cc3ccccc3)C(=O)[C@H]2[C@H]2CN=C(SCc3ccc(C#N)cc3)N21,inhibition,[1],28.4% (active)
Oc1ccc(/C=N/Nc2nc(-c3ccccc3F)nc3ccccc23)c(O)c1,inhibition,[1],31% (active)
N#CC(C#N)=C(Nc1ccc(F)cc1)SCc1cccc(F)c1,inhibition,[1],23.3% (active)
Cc1ccc(S(=O)(=O)Nc2cc(-c3nn(C)c(=O)c4ccccc34)ccc2N2CCOCC2)cc1,inhibition,[1],29.6% (active)
COc1cccc2sc(N(CCCN(C)C)C(=O)C(c3ccccc3)c3ccccc3)nc12,inhibition,[2],99.6% (active)
CNC[C@H](CC1CCCCC1)NC[C@H](NCCC1CCCC1)[C@H](C)O,inhibition,[2],97.4% (active)
CC(C)c1nc(NCCO)c(C#N)c2c1CCCC2,inhibition,[1],35% (active)
same,inhibition,[3],112%
same,inhibition,[4],103%
COC(=O)Cc1[nH]n(-c2nc3ccccc3s2)c(=O)c1C(C)=Nc1ccc(C)cc1,inhibition,[1],32.2% (active)
same,inhibition,PEG-3 [5],80.3%
same,inhibition,PEG-3 [6],83.8%
same,inhibition,Rat fibroblasts (CREF) [7],78.5%
same,inhibition,Rat fibroblasts (CREF) [8],80.2%
